How the values were obtained:
Assay in all cases: log2 ratio of Biotin-Ahx-Ub-VS probe labelling (fragment/DMSO); higher = less target engagement (more negative = stronger competition), active = hit call of the paper (q ≤ 0.05, log2 ratio ≤ -1)
Conditions in all cases: compound concentration: 200 uM; treatment time: 3 h
USP16 = USP16 (UniProt Q9Y5T5)
Procedure, shortened: (§1)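 Labelled DUBs from HEK293T lysate were NeutrAvidin-enriched, digested with LysC and trypsin, and run by diaPASEF LC-MS/MS. Before that, each 495 µg sample in Tris/CHAPS/IGEPAL buffer with protease inhibitors was treated in triplicate with fragment at 200 µM or vehicle for 3 h, then with Biotin-Ahx-Ub-VS at 0.5 µM final for 1 h. Values are average log2 ratios of fragment over vehicle by unpaired t-test, based on global-median-normalised Spectronaut label-free quantities from proteins with ≥2 unique peptides.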

USP19 = biological target: T1, USP19 (UniProt O94966)
T1 sequence (whole entry): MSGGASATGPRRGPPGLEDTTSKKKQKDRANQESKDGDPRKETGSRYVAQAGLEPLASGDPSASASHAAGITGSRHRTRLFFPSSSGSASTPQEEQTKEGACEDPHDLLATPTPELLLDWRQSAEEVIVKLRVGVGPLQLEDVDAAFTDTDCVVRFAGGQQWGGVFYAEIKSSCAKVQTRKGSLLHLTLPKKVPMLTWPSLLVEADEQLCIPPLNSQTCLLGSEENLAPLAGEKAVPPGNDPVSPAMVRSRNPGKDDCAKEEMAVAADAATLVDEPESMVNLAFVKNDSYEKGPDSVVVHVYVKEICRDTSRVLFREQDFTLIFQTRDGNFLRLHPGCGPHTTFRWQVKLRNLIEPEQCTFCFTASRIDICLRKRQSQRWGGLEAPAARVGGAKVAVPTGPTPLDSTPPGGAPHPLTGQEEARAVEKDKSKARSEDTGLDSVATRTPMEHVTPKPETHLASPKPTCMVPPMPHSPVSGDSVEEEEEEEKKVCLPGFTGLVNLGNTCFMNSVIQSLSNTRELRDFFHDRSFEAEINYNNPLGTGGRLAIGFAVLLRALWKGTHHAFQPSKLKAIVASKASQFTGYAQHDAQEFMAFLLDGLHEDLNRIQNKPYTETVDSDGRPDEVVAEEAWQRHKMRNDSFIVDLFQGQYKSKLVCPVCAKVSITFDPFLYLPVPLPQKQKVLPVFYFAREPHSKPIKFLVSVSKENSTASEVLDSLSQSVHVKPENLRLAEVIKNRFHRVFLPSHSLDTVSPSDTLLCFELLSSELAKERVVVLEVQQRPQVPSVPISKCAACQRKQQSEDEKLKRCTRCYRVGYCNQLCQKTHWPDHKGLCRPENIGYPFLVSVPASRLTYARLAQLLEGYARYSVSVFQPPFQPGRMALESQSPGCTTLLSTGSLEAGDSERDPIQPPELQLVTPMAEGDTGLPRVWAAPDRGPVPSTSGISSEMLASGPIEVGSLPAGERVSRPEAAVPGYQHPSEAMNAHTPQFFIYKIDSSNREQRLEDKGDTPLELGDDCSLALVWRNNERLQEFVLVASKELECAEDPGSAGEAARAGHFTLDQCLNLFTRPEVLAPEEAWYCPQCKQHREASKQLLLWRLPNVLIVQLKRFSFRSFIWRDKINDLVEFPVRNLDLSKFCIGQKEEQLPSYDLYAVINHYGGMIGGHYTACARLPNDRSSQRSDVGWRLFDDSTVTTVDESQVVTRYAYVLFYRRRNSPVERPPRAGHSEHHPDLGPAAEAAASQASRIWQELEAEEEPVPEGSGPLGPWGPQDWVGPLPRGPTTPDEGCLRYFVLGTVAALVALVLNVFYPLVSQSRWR
Procedure, shortened: as §1

USP24 = USP24 (UniProt Q9UPU5)
Chain of USP24 (Q9UPU5 whole entry): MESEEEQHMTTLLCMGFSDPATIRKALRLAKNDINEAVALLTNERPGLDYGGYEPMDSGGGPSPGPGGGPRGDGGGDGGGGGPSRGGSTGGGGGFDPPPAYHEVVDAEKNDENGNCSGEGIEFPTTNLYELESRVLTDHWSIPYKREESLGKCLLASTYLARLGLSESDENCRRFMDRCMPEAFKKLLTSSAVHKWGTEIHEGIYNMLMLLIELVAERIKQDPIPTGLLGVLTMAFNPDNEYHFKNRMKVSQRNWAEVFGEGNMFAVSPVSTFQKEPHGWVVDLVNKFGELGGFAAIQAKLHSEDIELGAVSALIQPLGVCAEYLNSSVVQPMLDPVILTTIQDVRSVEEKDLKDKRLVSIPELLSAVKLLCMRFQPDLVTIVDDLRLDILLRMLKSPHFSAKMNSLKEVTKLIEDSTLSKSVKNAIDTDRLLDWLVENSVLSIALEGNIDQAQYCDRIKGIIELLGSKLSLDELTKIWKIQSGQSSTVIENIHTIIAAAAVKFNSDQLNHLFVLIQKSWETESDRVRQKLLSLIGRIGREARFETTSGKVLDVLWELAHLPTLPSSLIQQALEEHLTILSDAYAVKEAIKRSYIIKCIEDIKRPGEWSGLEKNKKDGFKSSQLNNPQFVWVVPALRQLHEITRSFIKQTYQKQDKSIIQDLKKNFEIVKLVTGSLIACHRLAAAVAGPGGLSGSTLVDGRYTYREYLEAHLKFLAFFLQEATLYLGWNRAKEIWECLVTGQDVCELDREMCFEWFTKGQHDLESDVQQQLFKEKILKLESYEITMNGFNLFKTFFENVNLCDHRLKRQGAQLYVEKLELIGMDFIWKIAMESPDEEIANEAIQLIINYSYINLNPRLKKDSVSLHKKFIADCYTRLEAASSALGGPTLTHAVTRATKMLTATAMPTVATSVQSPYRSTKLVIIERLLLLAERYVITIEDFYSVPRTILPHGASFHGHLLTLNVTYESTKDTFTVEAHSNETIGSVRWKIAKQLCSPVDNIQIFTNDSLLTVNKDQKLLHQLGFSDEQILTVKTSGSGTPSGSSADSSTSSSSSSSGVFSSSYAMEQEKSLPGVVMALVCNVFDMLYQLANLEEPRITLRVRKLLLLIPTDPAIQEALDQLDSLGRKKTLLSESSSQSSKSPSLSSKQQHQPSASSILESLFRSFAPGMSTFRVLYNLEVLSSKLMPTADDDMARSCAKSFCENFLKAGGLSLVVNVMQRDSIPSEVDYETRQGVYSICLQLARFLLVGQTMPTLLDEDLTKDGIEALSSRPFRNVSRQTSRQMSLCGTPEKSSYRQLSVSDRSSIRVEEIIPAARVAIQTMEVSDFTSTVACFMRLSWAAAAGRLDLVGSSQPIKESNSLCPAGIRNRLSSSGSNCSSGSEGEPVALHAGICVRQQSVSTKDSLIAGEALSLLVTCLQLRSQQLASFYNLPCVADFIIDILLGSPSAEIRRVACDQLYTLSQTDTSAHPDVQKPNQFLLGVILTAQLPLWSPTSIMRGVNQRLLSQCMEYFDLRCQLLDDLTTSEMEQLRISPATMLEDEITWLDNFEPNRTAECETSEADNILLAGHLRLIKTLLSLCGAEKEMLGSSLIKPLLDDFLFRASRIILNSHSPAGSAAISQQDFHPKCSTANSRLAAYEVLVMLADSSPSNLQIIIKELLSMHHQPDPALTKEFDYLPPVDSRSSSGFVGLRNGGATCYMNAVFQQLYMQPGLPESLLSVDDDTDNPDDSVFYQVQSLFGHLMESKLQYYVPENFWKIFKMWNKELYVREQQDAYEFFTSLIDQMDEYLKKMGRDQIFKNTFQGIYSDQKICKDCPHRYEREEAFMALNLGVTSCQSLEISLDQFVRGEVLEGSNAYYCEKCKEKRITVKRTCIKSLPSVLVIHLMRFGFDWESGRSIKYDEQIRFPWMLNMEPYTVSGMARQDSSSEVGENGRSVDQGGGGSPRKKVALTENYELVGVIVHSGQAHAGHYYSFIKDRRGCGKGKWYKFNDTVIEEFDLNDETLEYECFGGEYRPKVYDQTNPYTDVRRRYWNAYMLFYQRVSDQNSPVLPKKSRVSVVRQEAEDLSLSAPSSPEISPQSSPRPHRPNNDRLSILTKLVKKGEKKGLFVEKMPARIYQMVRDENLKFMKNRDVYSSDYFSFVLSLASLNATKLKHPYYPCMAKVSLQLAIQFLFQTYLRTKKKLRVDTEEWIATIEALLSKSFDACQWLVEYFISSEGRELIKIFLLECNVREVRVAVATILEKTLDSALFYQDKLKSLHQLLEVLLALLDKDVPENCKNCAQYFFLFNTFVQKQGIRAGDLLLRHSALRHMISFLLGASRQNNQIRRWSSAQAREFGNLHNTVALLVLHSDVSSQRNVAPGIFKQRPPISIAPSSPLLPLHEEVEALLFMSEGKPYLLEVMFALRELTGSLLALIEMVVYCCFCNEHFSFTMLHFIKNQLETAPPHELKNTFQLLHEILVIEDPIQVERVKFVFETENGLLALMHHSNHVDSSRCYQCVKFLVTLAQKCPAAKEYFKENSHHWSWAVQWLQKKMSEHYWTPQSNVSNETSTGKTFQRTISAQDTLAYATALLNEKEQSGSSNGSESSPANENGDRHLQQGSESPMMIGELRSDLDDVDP
Procedure, shortened: as §1

USP25 = biological target: T2, USP25 (UniProt Q9UHP3)
T2 sequence (whole entry): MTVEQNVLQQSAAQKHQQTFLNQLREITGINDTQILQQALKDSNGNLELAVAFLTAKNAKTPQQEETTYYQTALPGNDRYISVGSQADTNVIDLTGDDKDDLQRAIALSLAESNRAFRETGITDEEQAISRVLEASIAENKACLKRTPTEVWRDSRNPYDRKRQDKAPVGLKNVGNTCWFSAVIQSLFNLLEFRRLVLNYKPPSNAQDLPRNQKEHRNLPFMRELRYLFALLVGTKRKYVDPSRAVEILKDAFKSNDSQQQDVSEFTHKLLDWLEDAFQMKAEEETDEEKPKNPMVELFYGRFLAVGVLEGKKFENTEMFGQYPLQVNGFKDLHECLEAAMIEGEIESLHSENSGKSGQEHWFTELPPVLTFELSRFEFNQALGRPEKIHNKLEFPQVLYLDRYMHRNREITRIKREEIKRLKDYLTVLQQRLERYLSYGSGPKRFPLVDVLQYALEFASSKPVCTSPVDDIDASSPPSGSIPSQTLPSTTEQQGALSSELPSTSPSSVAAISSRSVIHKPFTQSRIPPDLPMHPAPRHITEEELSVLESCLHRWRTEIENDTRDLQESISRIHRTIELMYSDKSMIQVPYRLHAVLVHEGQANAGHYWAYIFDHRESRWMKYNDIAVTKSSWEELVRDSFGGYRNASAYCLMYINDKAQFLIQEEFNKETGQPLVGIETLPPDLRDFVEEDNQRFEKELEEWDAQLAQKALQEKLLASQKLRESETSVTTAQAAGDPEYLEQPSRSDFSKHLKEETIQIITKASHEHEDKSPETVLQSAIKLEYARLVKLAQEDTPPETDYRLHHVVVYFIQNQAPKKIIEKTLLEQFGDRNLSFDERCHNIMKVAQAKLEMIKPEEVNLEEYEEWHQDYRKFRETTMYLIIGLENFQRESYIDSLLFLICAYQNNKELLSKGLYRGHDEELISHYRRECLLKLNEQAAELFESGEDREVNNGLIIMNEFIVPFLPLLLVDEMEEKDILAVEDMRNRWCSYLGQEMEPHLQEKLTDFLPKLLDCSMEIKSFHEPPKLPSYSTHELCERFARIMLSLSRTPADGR
Procedure, shortened: as §1

USP28 = biological target: T3, USP28 (UniProt Q96RU2)
T3 sequence (whole entry): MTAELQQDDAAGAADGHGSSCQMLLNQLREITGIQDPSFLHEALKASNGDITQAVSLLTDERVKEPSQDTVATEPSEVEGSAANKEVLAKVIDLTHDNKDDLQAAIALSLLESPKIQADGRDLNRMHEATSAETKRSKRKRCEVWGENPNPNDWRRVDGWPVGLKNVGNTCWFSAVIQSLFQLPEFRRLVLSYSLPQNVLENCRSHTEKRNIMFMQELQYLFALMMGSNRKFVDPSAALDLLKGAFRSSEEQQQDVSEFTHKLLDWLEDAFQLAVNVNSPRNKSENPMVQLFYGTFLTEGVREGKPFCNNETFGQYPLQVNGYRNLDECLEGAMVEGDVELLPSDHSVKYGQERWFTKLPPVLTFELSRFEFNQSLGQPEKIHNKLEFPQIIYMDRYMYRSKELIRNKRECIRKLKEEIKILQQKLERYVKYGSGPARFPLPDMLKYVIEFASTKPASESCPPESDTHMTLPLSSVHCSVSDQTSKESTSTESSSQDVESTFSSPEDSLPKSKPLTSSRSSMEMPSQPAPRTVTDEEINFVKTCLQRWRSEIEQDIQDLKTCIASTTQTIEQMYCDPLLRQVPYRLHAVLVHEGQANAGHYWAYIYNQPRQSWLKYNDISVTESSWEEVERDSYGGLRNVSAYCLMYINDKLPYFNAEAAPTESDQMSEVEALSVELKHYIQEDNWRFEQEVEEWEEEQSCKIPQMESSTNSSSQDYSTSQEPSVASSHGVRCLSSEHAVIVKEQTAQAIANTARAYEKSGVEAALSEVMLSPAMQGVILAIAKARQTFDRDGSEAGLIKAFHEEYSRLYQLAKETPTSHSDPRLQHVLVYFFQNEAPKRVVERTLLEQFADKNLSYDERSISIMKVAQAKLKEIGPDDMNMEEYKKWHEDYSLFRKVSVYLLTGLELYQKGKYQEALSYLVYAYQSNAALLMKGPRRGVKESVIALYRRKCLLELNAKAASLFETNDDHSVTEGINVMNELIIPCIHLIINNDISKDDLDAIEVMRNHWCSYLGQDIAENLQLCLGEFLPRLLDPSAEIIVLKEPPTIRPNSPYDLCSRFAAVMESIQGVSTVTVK
Procedure, shortened: as §1

Measured: log2 ratio of Biotin-Ahx-Ub-VS probe labelling

Chain of USP16 (Q9Y5T5 whole entry, looked up, the tested form may be a part): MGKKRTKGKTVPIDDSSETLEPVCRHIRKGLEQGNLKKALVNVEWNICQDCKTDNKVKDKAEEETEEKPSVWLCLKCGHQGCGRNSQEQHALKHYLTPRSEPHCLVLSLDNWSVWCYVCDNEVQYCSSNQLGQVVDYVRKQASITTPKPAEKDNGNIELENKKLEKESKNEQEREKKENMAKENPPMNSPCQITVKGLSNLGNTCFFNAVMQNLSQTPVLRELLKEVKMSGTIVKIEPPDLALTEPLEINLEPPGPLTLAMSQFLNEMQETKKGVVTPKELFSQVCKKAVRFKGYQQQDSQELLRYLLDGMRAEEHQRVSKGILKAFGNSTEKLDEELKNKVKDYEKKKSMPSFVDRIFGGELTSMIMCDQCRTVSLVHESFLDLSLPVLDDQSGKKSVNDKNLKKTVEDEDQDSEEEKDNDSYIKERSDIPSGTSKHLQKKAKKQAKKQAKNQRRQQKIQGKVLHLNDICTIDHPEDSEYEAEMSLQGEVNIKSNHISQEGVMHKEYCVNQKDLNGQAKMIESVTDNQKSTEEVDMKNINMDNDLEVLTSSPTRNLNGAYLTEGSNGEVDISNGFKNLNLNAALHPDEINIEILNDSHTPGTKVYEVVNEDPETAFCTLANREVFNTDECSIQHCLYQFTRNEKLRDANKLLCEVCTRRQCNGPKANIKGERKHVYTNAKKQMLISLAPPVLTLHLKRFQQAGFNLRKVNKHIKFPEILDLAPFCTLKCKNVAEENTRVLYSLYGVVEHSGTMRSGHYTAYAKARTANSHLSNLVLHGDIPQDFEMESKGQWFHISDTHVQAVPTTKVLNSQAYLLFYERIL

C[C@@H](NC(=O)CCl)c1cccc(C#N)c1
inactive: USP16 0.0341 | USP19 -0.157 | USP24 -0.254 | USP25 -0.569 | USP28 -0.723

— the supplement of paper PMC11732987, “Enantioselective OTUD7B fragment discovery through chemoproteomics screening and high-throughput optimisation” (Communications Chemistry, 2025)
